NLRP3 yeast inh = NALP3 inhibition in yeast. Yeast reconstituted NLRP3/ASC/caspase-1, beta-gal luminescence, 24 h. inhibition, % at 10 µM. 330,000 tested, 0.39% active;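 active = inhibition of 50% or more; inactive = inhibition below 50%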;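 also: plate controls were induced DMSO wells for no effect and uninduced yeast grown without galactose for full effect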
TIM10 inh = TIM10 yeast growth inhibition | S. cerevisiae TIM10 strain growth, BacTiter-Glo luminescence, 24 h | inhibition, % at 10 µM | 330,000 tested, 1.4% active;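 active = inhibition of 40% or more at the single tested concentration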;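 also: wild-type TIM10 isogenic control strain grown at permissive 25 °C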
SKKanGAS inh = SKKanGAS growth inhibition. S. pyogenes SKKanGAS, kanamycin growth, BacTiter-Glo, 6 h. inhibition, % at 7.5 µM. 300,000 tested, 1.3% active;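 active = mean replicate score, as percent of positive control median, at least 50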;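 also: strain carries kanamycin resistance gene driven by streptokinase promoter and grows in 40 µg/ml kanamycin; loss of luminescence reflects streptokinase promoter inhibition or plain growth inhibition; 0% = median of DMSO wells and 100% = positive control at its reference dose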
tim10-1 inh = tim10-1 yeast growth inhibition | 330,000 tested, 2.2% active | inhibition, % at 20 µM | S. cerevisiae tim10-1 ts strain growth, BacTiter-Glo, 24 h;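 active = inhibition of at least 40%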;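 also: mutant grown at 25 °C; 0% = DMSO wells with yeast and 100% = wells holding no yeast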
NALP1 yeast inh = inhibitors of NALP1 inflammasome in yeast; S. cerevisiae NALP1/ASC/caspase-1 growth, X-gal OD620, 72 h; AID 2071; 280,000 tested, 0.61% active; inhibition, % at 10 µM; in the data active = inhibition mostly above about 24%, no sharp cut-off; inactive = mostly below about 32%
tim23-1 inh = tim23-1 yeast growth inhibition. inhibition, % at 20 µM. S. cerevisiae tim23-1 growth, BacTiter-Glo luminescence, 24 h. AID 463212. 330,000 tested, 1.3% active;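 active = growth inhibition of the mutant yeast at or above 50%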;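 also: temperature-sensitive mutant grown at 25 °C; plate controls were DMSO-treated mutant yeast for no effect and medium wells lacking yeast for full effect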
tim10-1 conf = tim10-1 yeast growth inhibition, confirmed; shares compounds with tim10-1 inh; S. cerevisiae tim10-1 ts strain growth, BacTiter-Glo, 24 h; inhibition, % at 20 µM; 7,400 tested, 56% active; AID 463213;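 active = inhibition of yeast growth at or above a set limit in either of two repeat tests at 20 µM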;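 also: tim10-1 mutant grown at permissive 25 °C to find synthetic lethal compounds; 0% = DMSO yeast wells and 100% = medium wells without yeast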
* marks the source's active call; other numbers are inactive results; nt = not tested or not shown; ! = a repeat was not active. Hits are enriched below; roughly 4.9% of the tested compounds scored in any of these assays.

SMILES	NLRP3 yeast inh	TIM10 inh	SKKanGAS inh	tim10-1 inh	NALP1 yeast inh	tim23-1 inh	tim10-1 conf
COc1ccc(NC(=O)COc2ccc(/C=C/c3cc[n+](C)cc3)cc2OC)cc1	-17.2	-9.8	3.1	0.2	-1.6	-21.0	nt
CCN(CC)C1CC(=O)N(c2cccc(Cl)c2)C1=O (stereo not given)	25.4	20.2	-2.4	45.0*	36.5	45.6	56.3*
CC(C)CNS(=O)(=O)c1ccc(S(=O)(=O)N2CCN(C3CCCC3)CC2)cc1	14.2	17.1	-5.5	-5.6	15.9	21.8	nt
c1ccc2c(c1)ccc1nnc(SCc3ccc4c(c3)OCO4)n12	30.5	5.0	-2.4	42.0*	-30.5	40.4	19.9
COc1ccc(NC(=O)C(c2ccc(Cl)cc2)C(C)C)cn1 (stereo not given)	-1.4	13.3	-3.6	21.0	14.3	16.1	nt
CCC(C)C(=O)N1c2ccccc2C(=C2SC(C(=O)OC)=C(C(=O)OC)S2)C(=S)C1(C)C (stereo not given)	35.8	26.8	20.6	43.6*	50.5	32.2	28.9
COc1ccc(Cl)cc1NC(=O)CN(C)C(=O)CN1C(=O)NC2(CCCC2)C1=O	2.2	8.0	14.3	6.9	nt	-2.6	nt
COc1ccc(-c2noc3c2-c2nc(-c4c(F)cccc4F)sc2CC3)cc1	5.0	5.3	-4.9	-1.5	15.1	-4.5	nt
COC(=O)c1ccc(COC(=O)CCNS(=O)(=O)c2ccc(C)c(C)c2)cc1	-0.4	16.1	nt	18.8	nt	29.1	nt
CC(C)c1ccc(/C=C2\C(=O)N(CCN3CCOCC3)C(=S)N2C)cc1	13.5	32.5	-4.6	44.7*	11.2	43.5	40.0*
C/C(=N\Nc1nc(C)cc(-c2ccccc2)n1)c1ccc(F)cc1	33.3	1.4	-11.5	5.3	3.7	5.2	nt
CC(C(=O)N1CCN(c2ccc(Cl)cc2)CC1)c1ncc(C(F)(F)F)cc1Cl (stereo not given)	5.7	31.9	10.8	42.6*	-1.5	29.7	8.8
COc1ccccc1C1CCN(C(=O)c2ccc(C(C)(C)C)cc2)CC1	-6.4	27.5	42.7	40.8*	8.1	42.3	33.3*
Cc1nc2cc(-c3sccc3-n3cccc3)nn2c(C)c1C	13.9	19.8	7.8	46.0*	-7.8	40.9	34.1*
CC(=O)Nc1ccc(N2S(=O)(=O)c3ccccc3S2(=O)=O)cc1	9.5	23.7	nt	41.2*	4.0	24.5	16.9
Cc1sc(N)nc1-c1c(C)n(C)c2ccccc12	12.9	6.0	-1.9	67.8*	0.5	5.0	-9.3
COc1ccc(-c2cc(C)no2)cc1S(=O)(=O)NCc1ccc(OC(C)C)cc1	3.8	-5.1	6.3	15.4	14.8	21.8	nt
COc1ccccc1N1CCN(C(=O)c2cc3sccc3n2C)CC1	0.7	33.0	10.5	42.8*	-14.6	39.9	45.6*
COc1cc(-c2cc(=O)c3c(O)c(OC)c(OC)cc3o2)cc(OC)c1O	7.1	23.1	2.8	42.1*	-4.6	33.8	17.5
O=C(Nc1cccc(S(=O)(=O)N2CCOCC2)c1)C1CC1	7.5	-3.4	nt	-11.2	nt	-3.1	nt
Nc1ncnc(Oc2cccc(C(F)(F)F)c2)c1[N+](=O)[O-]	-21.2	9.7	17.6	42.8*	-13.5	43.0	27.2
O=C(Nc1ncc([N+](=O)[O-])s1)c1cccs1	20.2	21.5	7.7	42.8*!	7.1	31.7	38.0*
N#C/C(=C\c1ccc(-c2nc3ccccc3s2)o1)C(N)=O	0.9	17.5	0.3	40.2*	nt	27.8	29.2
CC(=O)NN1C(=O)c2ccccc2NC1c1ccc([N+](=O)[O-])o1 (stereo not given)	23.1	9.5	-20.9	2.4	3.8	12.9	nt
O=C(CN1CCSCC1)N1CCc2[nH]c3ccc(Br)cc3c2C1	nt	nt	6.0	nt	39.0	nt	nt
SMILES	NLRP3 yeast inh	TIM10 inh	SKKanGAS inh	tim10-1 inh	NALP1 yeast inh	tim23-1 inh	tim10-1 conf
OCCn1ccc(-c2ccccc2OCc2ccc(F)cc2)n1	16.7	9.9	-3.0	11.4	16.0	11.3	nt
Cc1cc(OCC(=O)NCCc2cccc(F)c2)c2c(C)cc(=O)oc2c1	-3.0	7.5	13.1	-4.7	30.1	1.8	nt
CC(C)C[C@@H](CSc1ccc(Br)cc1)N1CCN(CC(C)C)CCC1=O	22.6	0.1	4.6	40.2*	-6.6	4.2	32.2*
Nc1c(C(=O)c2ccccc2)sc2snc(SCC(=O)c3ccccc3)c12	24.8	18.3	49.5	62.2*	11.7	27.9	66.5*
CN(C)c1cccc(C(=O)Nc2nc3ccccc3[nH]2)c1	17.1	14.7	8.6	-9.1	10.5	-11.0	nt
CCC(Oc1ccccc1)C(=O)Nc1ccsc1C(=O)OC (stereo not given)	-0.5	-21.3	19.0	-36.8	31.6	10.4	nt
CCc1cc(-c2n[nH]c(=S)n2-c2ccccc2C)cs1	21.4	22.0	-9.9	42.3*	-41.8	35.3	35.1*
CCc1cccc(N(C(=O)c2csnn2)C(C(=O)NC2CCCCC2)c2cccnc2)c1 (stereo not given)	5.2	4.7	1.8	9.5	7.8	10.2	nt
N/C(=N\OC(=O)CCCc1ccccc1)c1ccccc1Cl	1.9	30.8	11.6	50.4*	11.6	49.2	59.4*
CCCCOc1ccc(C(=O)NN2CCOCC2)cc1	14.8	-16.3	-0.2	-16.5	nt	-12.9	nt
CCCSc1oc(-c2ccco2)nc1S(=O)(=O)c1ccccc1	14.4	25.1	-3.6	42.8*	24.6	32.8	19.7
Cc1ccc2nc(NNC(=O)c3ccc4c(c3)OCCO4)sc2c1	2.3	-19.3	3.2	-18.7	17.7	19.4	nt
Cc1cccc(NCC(=O)N/N=C\c2c[nH]c3ccccc23)c1	-4.6	32.3	15.3	21.2	-0.9	14.5	nt
C=CCn1nc([N+](=O)[O-])nc1Sc1cccc2cccnc12	-3.9	16.0	-5.6	51.7*	13.9	41.1	36.8*
O=C(COC(=O)CNC(=O)c1ccc(Cl)cc1Cl)Nc1cccc(S(=O)(=O)N2CCCC2)c1	11.9	13.1	-1.2	17.8	nt	-2.2	nt
Cn1c(=O)c2c(SCC(=O)NCCc3ccccc3)nc(C3CC3)nc2n(C)c1=O	3.0	3.1	8.3	4.7	nt	12.0	nt
CC1=C(C(=O)Nc2cc(C(=O)N3CCN(c4cccc(C)c4C)CC3)ccc2C)SCCO1	21.8	10.9	21.0	35.9	8.2	22.8	nt
N/C(=N\OC(=O)c1ccncc1)c1cccc([N+](=O)[O-])c1	5.1	16.7	3.6	18.5	19.1	12.7	nt
O=C(Nc1ccc2c(c1)OCO2)c1cccc2c1C(=O)N(Cc1cccnc1)C2	10.3	35.2	22.3	42.9*	-0.1	19.9	33.6*
CC(=O)NC(=S)Nc1ccccc1N1CCCCC1	-42.9	26.1	-3.8	42.6*	-3.4	25.4	17.6
O=C(NC1=NCCS1)C12CC3CC(C1)CC(C(=O)NC1=NCCS1)(C3)C2	11.2	-5.1	8.9	-11.3	-8.5	4.4	nt

Bioassay records deposited in PubChem BioAssay by several laboratories.
